Screens as filed in PubChem BioAssay.
Compounds with a hit are over-represented: about 3.5% of the library has one in this group of screens.
TEAD-YAP block – TEAD-YAP interaction inhibition; HEK-TIYL cells, TEAD-Gal4/YAP UAS-luciferase luminescence; inhibition, % at 9.12 µM; 640,000 compounds, 1.4% hits; AID 1259422; in the data active = inhibition above about 32%;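 also: 0% = median of test compound wells and 100% = reference inhibitor wells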
GPR151 activ – human GPR151 activation. Q8TDV0. PathHunter beta-arrestin GPR151 cells, luminescence. activation, % at 11.2 µM. 650,000 compounds, 1% hits. AID 1508602; in the data active = activation above about 4.9%;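 also: 0% = median of compound wells and 100% = cells with positive control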
MITF inh – human MITF inhibition, primary screen | AlphaScreen MITF homodimerization, bead proximity signal | inhibition, % at 2.6 µM | 650,000 compounds, 0.91% hits; in the data active = inhibition above about 50%;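 also: 0% = vehicle wells with protein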
FBW7 act – human FBW7 E3 ligase activation, primary screen; Q969H0; AlphaScreen FBW7–phospho-cyclin E peptide binding, activator screen; normalized activity (activation), % at 26.1 µM; 650,000 compounds, 0.13% hits; in the data active = normalized activity above about 1.9%;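 also: purified mutant Fbw7 with reduced substrate affinity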
GPR151 confirm – human GPR151 activation, confirmation screen; activation, % at 11.2 µM; shares compounds with GPR151 activ; GPR151 PathHunter beta-arrestin cells, luminescence, 90 min; % of EA-reagent control over plate median; 6,700 tested, under 10 active;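 active = mean percent activation across replicates above the confirmation screen cutoff of 4.91%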
GPR119 counter – GPR119 activation, counter-screen for GPR151 activators; AID 1508611; activation, % at 11.2 µM; GPR119 PathHunter beta-arrestin cells, luminescence, 90 min; 0 = compound-well median, 100 = enzyme-acceptor control; 6,700 compounds, 0.3% hits; shares compounds with GPR151 activ;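 active = mean percent activation in the counterscreen above 29.09%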;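 also: counterscreen on off-target GPR119 to flag nonselective hits from the GPR151 activator screen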
Target sequence (Q8TDV5 whole entry, looked up): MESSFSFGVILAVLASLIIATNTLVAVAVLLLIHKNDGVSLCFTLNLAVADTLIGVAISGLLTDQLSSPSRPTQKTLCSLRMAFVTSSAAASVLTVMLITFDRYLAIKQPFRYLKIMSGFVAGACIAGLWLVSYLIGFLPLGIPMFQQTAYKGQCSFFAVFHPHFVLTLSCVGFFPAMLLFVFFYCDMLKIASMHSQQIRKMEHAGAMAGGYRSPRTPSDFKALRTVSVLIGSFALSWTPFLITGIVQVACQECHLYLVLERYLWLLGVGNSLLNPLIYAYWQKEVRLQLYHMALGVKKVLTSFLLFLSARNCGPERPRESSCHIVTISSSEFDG
Numbers without * were called inactive; . = no result given.

SMILES	TEAD-YAP block	GPR151 activ	MITF inh	FBW7 act	GPR151 confirm	GPR119 counter
CC(=O)NC(c1ccc(C)cc1)c1cc(Cl)c2cccnc2c1O (centres undefined)	28.0	0.4	28.2	-0.4	.	.
COc1ccc(C2CC(=O)C3=C(C2)Nc2ccccc2NC3c2cccc(Cl)c2Cl)cc1 (centres undefined)	-6.8	1.0	0.3	0.0	.	.
Cc1ccc(S(=O)(=O)Nc2nccs2)c(C)c1	-0.2	-0.3	-17.2	-0.1	.	.
Cc1cn2c3c(=O)n(C)c(=O)n(C)c3nc2n1-c1ccc(Oc2ccccc2)cc1	-3.6	1.0	-7.5	0.1	.	.
C/C(=N\NC(=O)Cc1cccn1C)c1ccc(Cl)c(Cl)c1	-19.1	1.9	5.3	-0.1	.	.
CCCCCn1c(SCc2ccccn2)nc2cc(C(=O)N3CCN(c4ccccc4)CC3)ccc2c1=O	-12.9	5.1*	-1.7	-0.2	-0.8	-20.9
Cn1c(SCC(=O)Nc2ccc3nc(SCC(=O)Nc4ccccc4F)sc3c2)nnc1-c1ccc(Cl)cc1Cl	-2.4	-1.5	8.4	0.7	.	.
O=C(CSCc1ccccc1)NCc1ccc2c(c1)OCO2	10.1	1.0	13.4	0.0	.	.
COc1ccc(-c2c(C)nn3c(NCc4cccnc4)cc(C)nc23)cc1	15.2	2.7	6.0	0.0	.	.
c1ccc(CN2CCC(Nc3nc(Nc4ccc5ncccc5c4)nc4c3ncn4-c3ccsc3)CC2)cc1	2.4	5.5*	-5.5	-0.1	0.1	-12.5
CCOc1ccc(C=Nc2ccc(C(=O)O)cc2)c(O)c1	-12.6	-1.3	14.4	0.1	.	.
CN(CC(=O)NC1CCCCCC1)S(=O)(=O)c1ccccc1	-13.7	8.6*	7.3	0.0	0.0	1.7
O=C(C1CCCCC1)N1CCOc2ccc(CN3CCN(Cc4ccccn4)CC3)cc2C1	2.2	5.0*	25.3	0.2	0.4	11.0
CCCCCn1c(N)c(C#N)c2nc3ccccc3nc21	6.2	8.2*	35.3	0.1	0.0	2.3
CCOc1ccc2nc(N3CCC(C(=O)Nc4ccc(OC)cc4)CC3)sc2c1	8.6	1.7	7.6	-0.1	.	.
COc1ccc2oc(=O)cc(CN3CCCCC3)c2c1	4.5	-0.3	9.9	0.0	.	.
Cc1ccc2[nH]c3c(c2c1)CCCC3NCc1ccc(F)cc1 (centres undefined)	48.9*	14.0*	13.1	-0.1	-0.2	-2.2
Cc1cc(C(=O)CCl)c(C)n1CC1CCCO1 (centres undefined)	-7.2	-0.9	8.7	-0.3	.	.
Cc1ccc(-c2cnn3c(N4CCCCC4CCO)ccnc23)cc1C (centres undefined)	7.4	0.3	3.2	0.3	.	.
COc1ccc(S(=O)(=O)N(CC(=O)Nc2cc(Cl)ccc2OC)c2ccc(C)cc2)cc1	8.7	1.6	10.7	-0.1	.	.
CC(NC(=O)c1cnccn1)c1nc(-c2ccncc2)n[nH]1 (centres undefined)	5.8	-1.3	2.0	0.0	.	.
O=C(CSc1nc2ccccc2c(=O)n1NC(=O)Cc1ccccc1)NCC1CCCO1 (centres undefined)	-0.6	0.3	2.8	0.0	.	.
Cc1ccc(NC(=O)CSc2nnc3c4ccccc4n(C)c3n2)cc1	2.8	-0.2	3.3	0.1	.	.
NC1(C(Cl)(Cl)Cl)Oc2ccc(Cl)cc2O1 (centres undefined)	10.9	9.9*	45.5	-0.1	0.2	-3.4
O=C(N/C(=C/c1ccc(Cl)cc1)C(=O)N1CCOCC1)c1ccccc1	3.0	2.0	-2.1	-0.1	.	.
SMILES	TEAD-YAP block	GPR151 activ	MITF inh	FBW7 act	GPR151 confirm	GPR119 counter
O=C1CN(S(=O)(=O)c2cccc(Cl)c2Cl)c2ccccc2N1	-8.3	6.8*	-1.8	0.0	1.4	1.4
COc1cccc(-c2ccc(OCCCc3ccccn3)nc2)c1	-39.8	5.8*	5.9	-0.2	0.5	3.3
COC(=O)CN(c1ccccc1OC)S(=O)(=O)c1ccc(OC)cc1	2.2	7.1*	-1.9	-0.1	-0.2	1.7
NC(=O)c1ccc(NC(=O)c2ccc3ccccc3c2)cc1	-77.0	1.1	23.3	0.6	.	.
O=C(NCCO)c1ccc(-c2cncc(-c3ccc(Oc4ccccc4)cc3)n2)cc1	-4.7	0.1	0.4	-0.1	.	.
O=C(COc1ccc(Cl)cc1)NCc1cc(-c2cccs2)on1	10.7	5.2*	-1.2	0.3	-1.3	-14.1
CCCCCCc1c(C)c2ccc(OC(C)C(=O)OC)cc2oc1=O (centres undefined)	3.7	5.7*	-6.1	0.0	0.0	-10.0
COCCN(Cc1cccnc1)C(Cc1ccccc1)C1CCN(CCC(C)O)CC1 (centres undefined)	-8.7	-0.7	2.8	-0.1	.	.
Nc1ncc(-c2ccncc2)nc1NCCCN1CCOCC1	0.2	-0.1	6.4	0.5	.	.
COc1ccccc1C1c2c(oc3ccc(C)cc3c2=O)C(=O)N1CCN1CCOCC1 (centres undefined)	2.6	12.7*	-9.0	0.0	0.8	6.6
Oc1ccc2ncccc2c1C(Nc1ccccn1)c1ccco1 (centres undefined)	5.8	30.7*	7.9	0.1	1.9	13.7
O=C1CCC(CCC(=O)N2Cc3ccccc3OC(c3ccccc3)C2)=NN1 (centres undefined)	-9.7	9.9*	-3.1	0.0	-0.1	4.6
CCc1ccc(NC(=O)CSc2nc3c(c(=O)n2C)SCC3)cc1	2.6	3.0	-3.8	-0.1	.	.
O=C(NCCc1ccc(F)cc1)c1ccc([N+](=O)[O-])cc1Cl	-83.5	11.2*	11.4	0.0	-0.1	7.5
COc1cccc(/C=N/NC(=O)/C(=C\c2cccs2)NC(=O)c2ccccc2)c1O	15.5	6.2*	-66.0	-0.2	-0.3	-12.3
COc1ccc(-c2noc(CNC(=O)C(Cl)(Cl)Cl)n2)cc1	-27.7	8.0*	-28.3	0.0	-0.6	-5.7
C=COCC(COC=C)(COC=C)COC=C	1.4	5.2*	13.5	-0.1	0.5	1.1
COc1cccc(CN2CCN(Cc3cccc(OC)c3)C(CCO)C2)c1 (centres undefined)	-1.4	-0.6	-8.4	0.0	.	.
O=C(NCc1ccccc1)c1ccc(-c2ccc(N3CCOCC3)nc2)s1	11.1	-0.2	11.8	0.2	.	.
O=C(CCCNC(=O)OCc1ccccc1)OCN1C(=O)c2ccccc2C1=O	4.3	0.6	-3.8	0.0	.	.
COc1cc(-c2c(C#N)c(N)n3c(nc4ccccc43)c2C#N)ccc1OCCCC#N	-5.9	7.3*	4.8	0.1	-0.7	5.3
O=C(C[n+]1ccccc1)N/N=C/c1cccs1	8.2	6.1*	12.0	0.0	0.6	1.9
Brc1ccc(NCc2ccc3c(c2)OCO3)cc1	-17.9	-1.6	11.3	1.1	.	.
COc1ccc(NC(=O)N(C(C)C)C2CCN(C(C)=O)CC2)c(OC)c1	-4.2	1.0	4.4	0.0	.	.
COCCn1c(=NC(=O)c2cccc(OC)c2OC)sc2cc(OC)c(OC)cc21	-8.8	-2.0	-6.4	0.3	.	.
CC#CCN1C(=O)NC(CCc2ccccc2)(C2CCN(C(=O)C#CC)CC2)C1=O (centres undefined)	2.5	7.0*	9.0	0.1	0.3	4.3
